Bioassay records from PubChem BioAssay.
DT40 TDP1 no CPT = qHTS for Inhibitors of human tyrosyl-DNA phosphodiesterase 1 (TDP1): qHTS in cells in absence of CPT; DT40 Tdp1-/- hTDP1 cells, no CPT, ATP luminescence, 48 h; Potency, µM (top dose mostly 46.2 µM), most hits filed as inhibitors; actives 15% (n = 420,000); further: nearly all actives have a fitted effect of over 55% in size
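Seeded 400 DT40-hTDP1 cells/well (vehicle DMSO, no 20 nM CPT); pinned compounds; ≥48 hr at 37 °C; CellTiter-Glo luminescence as viability measure.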
TDP1 block = inhibitors of human tyrosyl-DNA phosphodiesterase TDP1 | Q9NUW8 | actives 0.28% (n = 350,000) | recombinant TDP1, AlphaScreen DNA substrate cleavage | Potency, µM (series often up to 130 µM), hits mostly inhibitors; further: nearly all actives have a fitted effect of over 40% in size
Target sequence (Q9NUW8 whole entry, looked up): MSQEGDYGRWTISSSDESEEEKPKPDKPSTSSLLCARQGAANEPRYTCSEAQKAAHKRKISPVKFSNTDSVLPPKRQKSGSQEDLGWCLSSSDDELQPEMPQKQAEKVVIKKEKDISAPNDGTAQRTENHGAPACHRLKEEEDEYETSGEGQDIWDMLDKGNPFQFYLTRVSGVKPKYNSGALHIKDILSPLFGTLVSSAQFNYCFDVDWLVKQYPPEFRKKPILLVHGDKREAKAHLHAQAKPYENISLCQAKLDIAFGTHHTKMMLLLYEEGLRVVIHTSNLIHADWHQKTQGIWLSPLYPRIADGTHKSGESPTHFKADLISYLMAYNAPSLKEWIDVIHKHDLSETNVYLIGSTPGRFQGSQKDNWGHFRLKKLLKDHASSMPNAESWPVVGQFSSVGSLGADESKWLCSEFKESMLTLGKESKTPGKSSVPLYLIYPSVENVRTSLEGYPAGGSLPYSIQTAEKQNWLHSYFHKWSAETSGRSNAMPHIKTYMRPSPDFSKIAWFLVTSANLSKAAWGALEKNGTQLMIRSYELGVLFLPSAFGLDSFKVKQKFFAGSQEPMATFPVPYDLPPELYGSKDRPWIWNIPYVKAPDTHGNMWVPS
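Recombinant human Tdp1 (E. coli-expressed, 1 nM final) preincubated with compounds 15 min at room temperature, then 5'-biotin/3'-phosphotyrosine-FITC DNA substrate (15 nM final) added for 5 min. AlphaScreen beads (10 ug/ml final) added 10 min; cleavage lowers signal.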
HepG2 tox = counter-screen for TGF-b inhibitors: cytotoxicity in HepG2 cells; Potency, µM (series often up to 46.1 µM), usual class: cytotoxic; AID 588856; actives 0.76% (n = 410,000); HepG2 CAGA-GFP viability, ATP luminescence, 18 h
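HepG2 CAGA-GFP cells (1000/well, DMEM with 1% FBS) received compound, then TGF-beta at 500 pg/mL final, and were incubated 18 hours at 37 degrees C. Viability was read by CellTiter-Glo luminescence. Media-only wells were set as complete cell-killing and DMSO as no toxicity.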
TGFb inhibitor = blocks TGF-b signaling; HepG2 CAGA-GFP TGF-b/SMAD3 reporter, GFP fluorescence, 18 h; TGF-beta stimulated, 500 pg/mL final; Potency, µM (titrated, usually from 46.1 µM), most hits filed as inhibitors; actives 1.2% (n = 410,000); further: nearly all actives have a fitted effect of over 65% in size
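Inhibition was scored as loss of TGF-beta-induced (500 pg/mL final, 18 hours, 37 degrees C) GFP in HEPG2 cells carrying a CAGA-GFP reporter, in DMEM with 1% FBS. Well GFP was summed per cell; Activity was normalised to unstimulated and stimulated DMSO wells, then concentration-response fitting.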
DT40 TDP1 CPT = DT40-hTDP1 cell growth loss with CPT; actives 12% (n = 420,000); Potency, µM (doses to about 46.2 µM), usual class: inhibitors; chicken DT40 Tdp1-/-;hTDP1 cells + 20 nM CPT, ATP luminescence, 48 h; AID 686979; further: nearly all actives have a fitted effect of over 55% in size
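Chicken DT40 Tdp1-/- cells complemented with human TDP1, 400 cells/well, exposed to compounds plus 20 nM camptothecin for at least 48 h at 37 C; viability read as ATP content by CellTiter-Glo luminescence.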
IL1B secr inh = blocks inflammasome-driven IL-1 beta release. THP-1 LPS/ATP IL-1B secretion, AlphaLISA, 16 h; active compounds read low. activity change, % at 57.5 µM. actives 4.7% (n = 360,000). AID 743279; in the data active means activity change below about -50%; inconclusive means mostly about -30% to -49%
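THP-1 cells pretreated 1 hr with compounds (up to 57.5 uM final), then stimulated with LPS (250 ng/mL final) plus ATP (1.25 mM final); secreted IL-1B measured by AlphaLISA after 16 hr, decreased signal indicating inhibition.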
Hits are given with their value; . = inactive; ? = inconclusive; / = no result given; [ ] = remark or other dose. This is a sample that favours compounds with a hit; in the whole collection about 19% have one here. Unless noted, the call rests on the fitted dose curve; in most records, active means well fitted curve in the direction sought with a large enough effect; inconclusive means small, poorly fitted or top-dose-only effect, or another doubt; inactive means no such curve, though single readings can be large; an effect the other way counts as inactive or inconclusive.

SMILES	DT40 TDP1 no CPT	TDP1 block	HepG2 tox	TGFb inhibitor	DT40 TDP1 CPT	IL1B secr inh
Cc1ncc(CN2CCC(C(=O)Nc3ccc(Oc4cccnc4)cc3)CC2)cn1	.	.	.	.	?	.
CC1(OC(=O)c2cnc3ccccc3n2)C(=O)C=C2C=C3CCCN3C=C2C1=O (centres undefined)	/	.[21 µM]	/	/	/	/
Cn1c(=O)c2c(-c3ccccc3)n(Cc3cccnc3)cc2n(C)c1=O	.	.	.	.	.	.
Cc1cc(S(=O)(=O)NCC(c2ccc(F)cc2)N2CCN(C)CC2)ccc1F (centres undefined)	?	/	.	.	?	.
COc1ccc(-c2noc(CSc3nnc(-c4ccncc4)n3-c3ccc(C)c(C)c3)n2)cc1	13µM	.	.	.	14.6µM	/
CCOc1ccc(-c2nnc(SCC(=O)NC3CCCC3)nc2-c2ccc(OCC)c(OC)c2)cc1OC	?	.	.	.	?	/
CCOc1ccccc1C(=O)Nc1ccc2nc3c(c(Nc4ccc(OC)c(OC)c4)c2c1)CCCC3	5.2µM	.	10µM	?	4.1µM	/
CCOc1ncccc1C(=O)OCC(=O)NCc1cccs1	.	.	.	.	.	.
COc1ccc(Cc2c(-c3cccc(Br)c3)nc3ccc(Cl)cn23)c(C)c1	?	/	.	.	.	.
COC(=O)c1ccc(NC(=O)c2cc(=O)c3ccc(C)cc3o2)cc1	.	.	.	.	.	/
CCC(Sc1nnc(C)n2c1cc1occc12)C(=O)Nc1ccccc1OC (centres undefined)	21µM	.	.	.	?	/
CCOc1ccc(CCNC(=O)Cn2nnc(-c3ccccc3Cl)n2)cc1OCC	.	.	.	.	.	/
CC(C)C[C@@H](CN=[N+]=[N-])N1CCN(CCc2ccccc2)CCC1=O	13µM	/	.	.	?	/
COc1ccccc1CNC(=O)c1cnc2c(-c3ccccc3)c(C)nn2c1C	?	.	.	.	?	/
CCOc1cc(/C=C/C(=O)c2ccc(O)cc2)ccc1OCC(=O)N(C)C	?	.	.	.	?	-103.1
CC(C)Sc1nnc(SCC(=O)NCCCN2CCCC2=O)s1	.	.	.	.	.	.
Cc1nc(SCc2nc3ccc(Br)cc3[nH]2)c2oc3ccccc3c2n1	/	.	.	?	/	/
CCOC(=O)c1cc(-c2ccccc2)n(CC(=O)NC2CCC(C)CC2)c1C (centres undefined)	12µM	.	.	.	15µM	/
COc1ccc(N(CC(=O)NCCSc2ccccc2)S(C)(=O)=O)cc1	.	.	.	.	.	.
Cc1nc2c(C(=O)NCc3cccs3)cnn2c(C)c1Cc1ccccc1	/	.	/	/	/	/
O=C(CSc1nc2ccccc2c(=O)n1NC(=O)c1ccccc1)c1ccc(Cl)cc1	?	.	.	.	?	?
COc1ccc(-c2csc(C(C)(O)c3ccccc3)n2)cc1 (centres undefined)	?	/	.	.	16µM	.
CC(C)(C)C(=O)Nc1sc(-c2ccccc2)cc1C(=O)O	?	.	.	.	?	-78
CNc1cccc(S(=O)(=O)N2CCCN(S(=O)(=O)c3ccc4c(c3)OCCO4)CC2)c1	/	.	/	/	/	/
O=C(CN(C(=O)c1csnn1)c1ccc(F)cc1)NCc1ccc2c(c1)OCO2	.	/	.	.	.	.
SMILES	DT40 TDP1 no CPT	TDP1 block	HepG2 tox	TGFb inhibitor	DT40 TDP1 CPT	IL1B secr inh
Cc1ccc(C(=O)Nc2nc(=O)n(C(=O)C3CC3)s2)cc1	16µM	.	.	.	21µM	?
COc1nc(NCc2cccnc2)nc(NC2CCCCC2)n1	.	.	.	.	.	.
Oc1c(Cl)cc(Cl)cc1CNc1ccc(Br)cn1	.	.	.	?	.	-84.8
CCCN1CNc2c(c(=O)[nH]c(=S)n2CCCc2ccccc2)C1	12.6µM	.	/	/	?	/
S=C(NCCc1ccccc1)N1CCN(C(c2ccccc2)c2ccccc2)CC1	16µM	.	.	.	12µM	.
Cc1ccc(C)c(S(=O)(=O)N2CCN(C(=O)c3ccncc3)CC2)c1	.	.	.	.	.	.
O=C1C=C(Nc2ccc(Cl)cc2)CC(c2ccccc2)C1 (centres undefined)	12µM	.	.	.	21µM	.
O=C(c1ccncc1)N1CCC2(CC1)CCN(c1ccccn1)CC2	?	/	/	/	.	/
CC(=O)Nc1ccc(NC(=O)[C@@H](NC(=O)c2ccccc2F)C(C)C)cc1	.	/	.	.	.	.
COc1ccc(C(CNC(=O)c2cc(S(=O)(=O)N3CCCC3)ccc2Cl)N2CCCC2)cc1 (centres undefined)	?	.	.	.	.	.
CCC(C)[C@H](NC(=O)N1CC(=O)Nc2ccccc21)C(=O)Nc1ccccc1C (some centres undefined)	?	.	.	.	16µM	.
CCc1cc(C(c2ccc(OC)c(OC)c2)N2CCOCC2)c(NC(=O)c2ccccc2)s1 (centres undefined)	20.6µM	.	.	?	?	-124.4
CCn1c(=O)c(C(=O)Nn2c(C)nc3ccccc3c2=O)c(O)c2ccccc21	?	.	.	.	16µM	.
C/C(=N\NC(=O)c1c(Br)cnn1C)c1ccc(NC(=O)c2ccc(F)cc2)cc1	.	.	.	.	?	.
COc1ccc(-c2cc(C(=O)NC3CCCC3)c3ccccc3n2)cc1	?	.	.	.	?	.
O=C(CCn1c2c(c3ccccc31)CCCC2)NNC(=O)c1ccc(Cl)c([N+](=O)[O-])c1	?	.	.	?	?	.
C=CCC[C@H](Cc1ccc(F)cc1)C(=O)OC[C@@H](NC(=O)[C@@H](CC=C)CC(=O)N[C@@H](CO)Cc1ccccc1)C(C)(C)C	20.6µM	.	.	?	20.6µM	-59.5
Nc1ncnc2c1ncn2[C@@H]1O[C@H](CO)[C@H](O)[C@H]1O	/	.	/	/	/	/
Oc1nc(Nc2ccc(F)cc2)sc1/C=C1\C=Nc2ccccc21	.	.	.	?	?	-78.1
O=c1c2ccc(Cl)cc2nc(-c2cccc(C(F)(F)F)c2)n1O	3.66µM	.	.	?	4.11µM	.
Cn1c(=O)c2c(-c3ccccc3)n(-n3cnnc3)cc2n(C)c1=O	?	.	.	?	26µM	.
CCOc1ccccc1CNC(=O)CCCn1c(=O)c2cccn2c2ccc(F)cc21	11.6µM	.	.	.	?	/
CCOC(=O)c1cc(-c2ccccc2)n(CCC(=O)NCCc2cccc(C)c2)c1C	?	.	.	?	16µM	/
